“And” between values parts separate entries of the source, which are not always exact repeats. Equal entries are not always repeated. Screen size: about 5,500 compounds; about 2,000 (36%) were called active. Inconclusive results (about 18%) are left out. Cut-off read from the data, not from the text of the source: active = normalized growth mostly below about 0.91 (no sharp cut-off); inconclusive = no clear call, values can overlap the other calls; inactive = mostly above about 0.92. The list shows a part of the results.
Experiment: chemical genetic growth profiling, strain panel (AID 1159580);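 note: tested at 20 µM; growth read once vehicle control cultures reached saturation at 30 °C; 1 = growth at the plate median or of vehicle wells; lower values mean less growth of the strain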
Details: S. cerevisiae deletion strains, growth OD

Measured: normalized growth

C[C@]12CCC3c4ccc(OC(=O)c5ccccc5)cc4CCC3C1CCC2=O (stereo not given in full)
inactive: locus YAL013W, strain DEP1, hits give low values 0.986 | locus YAL021C, strain ccr4, hits give low values 1 | locus YAL026C, strain drs2, hits give low values 0.989 | locus YAL030W, strain snc1, hits give low values 0.99 | locus YBL061C, strain skt5, hits give low values 0.987 | locus YBR009C, strain hhf1, hits give low values 0.972 | locus YBR021W, strain FUR4, hits give low values 0.981 | locus YBR023C, strain chs3, hits give low values 0.984 | locus YBR171W, strain sec66, hits give low values 0.977 | locus YBR229C, strain ROT2, hits give low values 1 | locus YBR231C, strain swc5, hits give low values 0.987 | locus YBR279W, strain paf1, hits give low values 0.988 | locus YCL011C, strain gbp2, hits give low values 0.987 | locus YCL016C, strain dcc1, hits give low values 0.985 | locus YCL029C, strain bik1, hits give low values 0.996 | locus YCL061C, strain MRC1, hits give low values 0.988 | locus YCL069W, strain vba3, hits give low values 0.986 | locus YCR088W, strain abp1, hits give low values 0.984 | locus YDL005C, strain med2, hits give low values 0.987 | locus YDL035C, strain GPR1, hits give low values 0.986 | locus YDL040C, strain nat1, hits give low values 0.993 | locus YDL074C, strain BRE1, hits give low values 0.974 | locus YDL101C, strain DUN1, hits give low values 1 | locus YDL185W, strain tfp1, hits give low values 0.951 | locus YDL192W, strain arf1, hits give low values 1.02 | locus YDR001C, strain nth1, hits give low values 0.986 | locus YDR069C, strain doa4, hits give low values 0.98 | locus YDR101C, strain arx1, hits give low values 0.969 | locus YDR137W, strain rgp1, hits give low values 1 | locus YDR159W, strain sac3, hits give low values 0.968 | locus YDR162C, strain NBP2, hits give low values 1.01 | locus YDR195W, strain ref2 0.934 | locus YDR297W, strain sur2, hits give low values 0.985 | locus YDR318W, strain mcm21, hits give low values 1.02 | locus YDR334W, strain swr1, hits give low values 0.986 | locus YDR335W, strain msn5, hits give low values 0.982 | locus YDR388W, hits give low values 0.992 | locus YDR392W, strain spt3, hits give low values 0.864 | locus YDR502C, strain sam2, hits give low values 1 | locus YEL003W, strain gim4, hits give low values 0.977 | locus YEL037C, strain rad23, hits give low values 0.98 | locus YEL061C, strain CIN8 (second series), hits give low values 0.981 | locus YEL061C, strain CIN8, hits give low values 1 | locus YER015W, strain faa2, hits give low values 0.991 | locus YER016W, strain bim1, hits give low values 0.969 | locus YER110C, hits give low values 0.982 | locus YER111C, strain swi4, hits give low values 0.974 | locus YER155C, strain BEM2 (second series), hits give low values 0.974 | locus YER155C, strain BEM2, hits give low values 0.996 | locus YER167W, strain BCK2, hits give low values 1.01 | locus YFR010W, strain ubp6, hits give low values 0.993 | locus YGL078C, strain dbp3, hits give low values 1.01 | locus YGL086W, strain mad1, hits give low values 0.972 | locus YGL167C, strain pmr1, hits give low values 0.965 | locus YGL173C, strain kem1, hits give low values 0.988 | locus YGL227W, strain vid30, hits give low values 0.986 | locus YGL240W, strain doc1, hits give low values 0.99 | locus YGL248W, strain PDE1, hits give low values 1.02 | locus YGL253W, strain hxk2, hits give low values 0.976 | locus YGR135W, strain pre9, hits give low values 1.03 | locus YGR252W, strain gcn5, hits give low values 1.2 | locus YHR013C, strain ard1, hits give low values 0.939 | locus YHR027C, strain rpn1, hits give low values 0.996 | locus YHR030C, strain SLT2, hits give low values 0.991 and 1.06 | locus YHR079C, strain IRE1 (second series), hits give low values 0.997 | locus YHR079C, strain IRE1, hits give low values 1.07 | locus YHR094C, strain hxt1, hits give low values 0.999 | locus YHR129C, strain ARP1, hits give low values 0.997 | locus YHR142W, strain chs7, hits give low values 0.996 | locus YHR200W, strain rpn10, hits give low values 0.994 | locus YIL066C, strain RNR3, hits give low values 1 | locus YIL073C, strain SPO22, hits give low values 0.933 | locus YIL125W, strain kgd1, hits give low values 1 | locus YIR030C, strain dcg1, hits give low values 1.01 | locus YJL092W, strain hpr5, hits give low values 0.98 | locus YJL095W, strain BCK1 (second series), hits give low values 0.992 | locus YJL095W, strain BCK1, hits give low values 1.05 and 1.07 | locus YJL115W, strain asf1, hits give low values 0.995 | locus YJL129C, strain trk1, hits give low values 0.979 | locus YJL134W, strain LCB3, hits give low values 0.987 | locus YJL154C, strain vps35, hits give low values 0.986 | locus YJL164C, strain tpk1, hits give low values 0.977 | locus YJL166W, strain qcr8, hits give low values 0.983 | locus YJL168C, strain set2, hits give low values 0.996 | locus YJL187C, strain SWE1 (second series), hits give low values 1.01 | locus YJL187C, strain SWE1, hits give low values 0.996 | locus YJR043C, strain POL32, hits give low values 1.01 | locus YJR066W, strain TOR1, hits give low values 1.01 | locus YJR075W, strain HOC1, hits give low values 0.998 | locus YKL009W, strain mrt4, hits give low values 0.977 | locus YKL068W, hits give low values 0.975 | locus YKL085W, strain MDH1 (second series), hits give low values 1.01 | locus YKL085W, strain MDH1, hits give low values 1.01 | locus YKL160W, strain elf1, hits give low values 1.01 | locus YKR001C, strain vps1, hits give low values 0.993 | locus YKR026C, strain gcn3, hits give low values 0.978 | locus YKR091W, strain srl3, hits give low values 0.986 | locus YLL001W, strain dnm1, hits give low values 0.998 | locus YLL026W, hits give low values 0.984 | locus YLL041C, strain sdh2, hits give low values 0.989 | locus YLR027C, strain aat2, hits give low values 0.998 | locus YLR039C, strain RIC1, hits give low values 1.01 | locus YLR058C, strain SHM2, hits give low values 1.01 | locus YLR102C, strain apc9, hits give low values 0.993 | locus YLR113W, strain HOG1, hits give low values 1 | locus YLR221C, strain rsa3, hits give low values 1.01 | locus YLR258W, strain gsy2, hits give low values 0.971 | locus YLR262C, strain YPT6 (second series), hits give low values 0.94 | locus YLR262C, strain YPT6, hits give low values 0.959 | locus YLR268W, strain sec22, hits give low values 0.972 | locus YLR320W, strain mms22, hits give low values 0.98 | locus YLR330W, strain CHS5, hits give low values 0.984 | locus YLR342W, strain FKS1 (second series), hits give low values 1.01 | locus YLR342W, strain FKS1, hits give low values 0.979 | locus YLR357W, strain rsc2, hits give low values 0.947 | locus YLR370C, strain arc18, hits give low values 0.99 | locus YLR371W, strain rom2, hits give low values 1 | locus YLR384C, strain iki3, hits give low values 0.985 | locus YLR418C, strain cdc73, hits give low values 1.07 | locus YML016C, strain PPZ1, hits give low values 0.998 | locus YML032C, strain rad52, hits give low values 1.03 | locus YML120C, strain ndi1, hits give low values 0.986 | locus YML124C, strain tub3, hits give low values 1.01 | locus YMR058W, strain fet3, hits give low values 0.985 | locus YMR078C, strain ctf18, hits give low values 1.01 | locus YMR125W, strain sto1, hits give low values 0.978 | locus YMR129W, hits give low values 0.969 | locus YMR205C, strain PFK2, hits give low values 0.949 | locus YMR223W, strain ubp8, hits give low values 1.04 | locus YMR231W, strain pep5, hits give low values 0.979 | locus YMR263W, strain SAP30, hits give low values 0.997 | locus YMR307W, strain GAS1, hits give low values 1.22 | locus YNL067W, strain RPL9B, hits give low values 1.02 | locus YNL071W, strain lat1, hits give low values 0.993 | locus YNL128W, strain TEP1, hits give low values 0.971 | locus YNL153C, strain GIM3, hits give low values 1.02 | locus YNL183C, strain NPR1, hits give low values 1.01 | locus YNL209W, strain ssb2, hits give low values 0.989 | locus YNL233W, strain BNI4, hits give low values 1.01 | locus YNL248C, strain rpa49, hits give low values 1.01 | locus YNL250W, strain rad50, hits give low values 0.96 | locus YNL271C, strain bni1, hits give low values 1.02 | locus YNL298W, strain CLA4, hits give low values 1.01 | locus YNL307C, strain MCK1, hits give low values 0.996 | locus YNL322C, strain KRE1 (second series), hits give low values 0.994 | locus YNR049C, strain mso1, hits give low values 0.98 | locus YNR052C, strain pop2, hits give low values 1.02 | locus YOL012C, strain htz1 1.22 | locus YOL147C, strain pex11, hits give low values 0.998 | locus YOR001W, strain rrp6, hits give low values 1.01 | locus YOR061W, strain CKA2, hits give low values 1.01 | locus YOR069W, strain VPS5, hits give low values 0.993 | locus YOR070C, strain gyp1, hits give low values 0.984 | locus YOR080W, strain dia2, hits give low values 0.983 | locus YOR083W, strain WHI5, hits give low values 1.03 | locus YOR106W, strain vam3, hits give low values 1.04 | locus YOR136W, strain idh2, hits give low values 0.992 | locus YOR144C, strain elg1, hits give low values 0.998 | locus YOR184W, strain ser1, hits give low values 0.975 | locus YOR231W, strain MKK1, hits give low values 1.08 | locus YOR265W, strain rbl2, hits give low values 0.989 | locus YOR270C, strain vph1, hits give low values 0.99 | locus YOR290C, strain snf2, hits give low values 0.912 | locus YOR316C, strain cot1, hits give low values 0.993 | locus YPL051W, strain arl3, hits give low values 1.02 | locus YPL078C, strain atp4, hits give low values 0.998 | locus YPL106C, strain sse1, hits give low values 0.972 | locus YPL240C, strain hsp82, hits give low values 0.997 | locus YPL241C, strain CIN2, hits give low values 0.999 | locus YPL256C, strain CLN2, hits give low values 1.12 | locus YPR119W, strain clb2, hits give low values 1.01 | locus YPR141C, strain kar3, hits give low values 1.01 | locus YPR163C, strain tif3, hits give low values 1 | locus YPR167C, strain met16, hits give low values 1.01 | strain wtn01, hits give low values 0.983

— PubChem BioAssay AID1159580 (chemical genetic matrix, 2015)
